# According to article PMC7862700, “An all-to-all approach to the identification of sequence-specific readers for epigenetic DNA modifications on cytosine”:
# Key:
# Experiment in all cases: DAPPL (digital affinity profiling via proximity ligation, sequencing); 10 mM Tris-HCl pH 7.5, 50 mM NaCl, 1 mM DTT, 4% glycerol, room temperature, 30 min; GST-TFs on glutathione beads, 16-mer random dsDNA library, 0.1% formaldehyde crosslink after washing; high values mean tight binding
# [1] = molecular target: T1, FLI1 (Homo sapiens, UniProt Q01543 1-452); details: protein: recombinant; tags: N-terminal GST; dsDNA, one strand shown
# T1 sequence: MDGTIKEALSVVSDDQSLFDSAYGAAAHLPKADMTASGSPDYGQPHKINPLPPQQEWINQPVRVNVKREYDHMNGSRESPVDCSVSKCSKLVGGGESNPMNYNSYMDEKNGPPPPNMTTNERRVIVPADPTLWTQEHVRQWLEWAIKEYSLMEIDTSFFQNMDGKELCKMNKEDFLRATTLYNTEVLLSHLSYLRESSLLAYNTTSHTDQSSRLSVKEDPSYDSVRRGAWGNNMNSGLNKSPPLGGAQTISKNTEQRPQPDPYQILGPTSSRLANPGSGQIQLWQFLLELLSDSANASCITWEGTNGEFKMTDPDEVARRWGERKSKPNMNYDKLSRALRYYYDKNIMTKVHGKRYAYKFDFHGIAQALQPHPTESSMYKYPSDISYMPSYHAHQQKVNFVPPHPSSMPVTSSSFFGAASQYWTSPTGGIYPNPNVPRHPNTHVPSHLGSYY
# In short: (§1)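 In yeast, human transcription factors were expressed with a GST fusion, then pulled down on glutathione beads and given DNA barcodes. Pooled with a tag-only sample, they were exposed to 200 nmole of a 16-mer random double-stranded DNA library (Tris/NaCl/DTT/glycerol buffer, room temperature, 30 min), washed, crosslinked with 0.1% formaldehyde, proximity-ligated using BsaI/T4 ligase for 1 h at 37 °C, PCR-amplified and read on an Illumina NextSeq500. Each hexamer's frequency of reads for a factor, divided by the matching frequency for the tag-only sample, gives the binding signal.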
# [2] = molecular target: T2, ELK1 (Homo sapiens, UniProt P19419 1-428); details: protein: recombinant; tags: N-terminal GST; dsDNA, one strand shown
# T2 sequence: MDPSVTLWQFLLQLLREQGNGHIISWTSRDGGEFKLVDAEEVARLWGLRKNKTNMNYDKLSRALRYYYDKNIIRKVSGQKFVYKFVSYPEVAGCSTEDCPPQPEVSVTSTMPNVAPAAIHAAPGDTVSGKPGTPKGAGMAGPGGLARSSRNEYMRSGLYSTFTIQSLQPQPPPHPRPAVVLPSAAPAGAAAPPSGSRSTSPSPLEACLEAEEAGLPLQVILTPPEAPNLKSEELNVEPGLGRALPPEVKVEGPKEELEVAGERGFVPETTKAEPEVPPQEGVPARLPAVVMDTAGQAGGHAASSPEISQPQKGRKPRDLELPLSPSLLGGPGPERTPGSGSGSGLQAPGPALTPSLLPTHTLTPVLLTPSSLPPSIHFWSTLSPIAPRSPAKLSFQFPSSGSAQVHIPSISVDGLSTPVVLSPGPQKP
# In short: as §1
# [3] = molecular target: T3, GABPA (Homo sapiens, UniProt Q06546 1-454); details: protein: recombinant; tags: N-terminal GST; dsDNA, one strand shown
# T3 sequence: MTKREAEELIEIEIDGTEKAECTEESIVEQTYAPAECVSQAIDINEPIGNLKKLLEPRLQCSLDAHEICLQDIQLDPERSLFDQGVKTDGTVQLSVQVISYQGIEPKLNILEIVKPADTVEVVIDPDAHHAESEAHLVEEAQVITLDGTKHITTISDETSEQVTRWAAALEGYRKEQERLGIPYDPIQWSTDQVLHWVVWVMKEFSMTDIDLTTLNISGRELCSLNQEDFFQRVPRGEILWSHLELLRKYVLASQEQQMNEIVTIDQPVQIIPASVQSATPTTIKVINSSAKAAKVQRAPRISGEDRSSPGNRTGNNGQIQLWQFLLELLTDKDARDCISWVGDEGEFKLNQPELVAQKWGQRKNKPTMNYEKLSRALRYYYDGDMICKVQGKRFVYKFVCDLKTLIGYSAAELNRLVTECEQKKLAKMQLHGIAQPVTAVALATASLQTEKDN
# In short: as §1
# [4] = molecular target: T4, ERG (Homo sapiens, UniProt P11308 1-479); details: protein: recombinant; tags: N-terminal GST; dsDNA, one strand shown
# T4 sequence: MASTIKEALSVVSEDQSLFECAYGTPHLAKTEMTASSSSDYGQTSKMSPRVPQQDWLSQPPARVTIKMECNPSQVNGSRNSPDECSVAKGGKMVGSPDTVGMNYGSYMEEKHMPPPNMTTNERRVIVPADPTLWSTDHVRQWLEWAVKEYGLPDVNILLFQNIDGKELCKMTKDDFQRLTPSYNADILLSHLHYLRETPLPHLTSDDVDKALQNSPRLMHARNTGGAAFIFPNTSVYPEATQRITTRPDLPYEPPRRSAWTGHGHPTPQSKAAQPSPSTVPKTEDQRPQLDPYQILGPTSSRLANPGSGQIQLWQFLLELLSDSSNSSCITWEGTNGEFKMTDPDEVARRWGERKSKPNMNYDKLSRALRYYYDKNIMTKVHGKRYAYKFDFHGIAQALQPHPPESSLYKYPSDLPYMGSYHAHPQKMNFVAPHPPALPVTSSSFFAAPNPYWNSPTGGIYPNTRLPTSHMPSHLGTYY
# In short: as §1
# [5] = molecular target: ELF1 (Homo sapiens, UniProt P32519 1-619); details: protein: recombinant; tags: N-terminal GST; dsDNA, one strand shown
# Sequence of ELF1 (P32519 whole entry): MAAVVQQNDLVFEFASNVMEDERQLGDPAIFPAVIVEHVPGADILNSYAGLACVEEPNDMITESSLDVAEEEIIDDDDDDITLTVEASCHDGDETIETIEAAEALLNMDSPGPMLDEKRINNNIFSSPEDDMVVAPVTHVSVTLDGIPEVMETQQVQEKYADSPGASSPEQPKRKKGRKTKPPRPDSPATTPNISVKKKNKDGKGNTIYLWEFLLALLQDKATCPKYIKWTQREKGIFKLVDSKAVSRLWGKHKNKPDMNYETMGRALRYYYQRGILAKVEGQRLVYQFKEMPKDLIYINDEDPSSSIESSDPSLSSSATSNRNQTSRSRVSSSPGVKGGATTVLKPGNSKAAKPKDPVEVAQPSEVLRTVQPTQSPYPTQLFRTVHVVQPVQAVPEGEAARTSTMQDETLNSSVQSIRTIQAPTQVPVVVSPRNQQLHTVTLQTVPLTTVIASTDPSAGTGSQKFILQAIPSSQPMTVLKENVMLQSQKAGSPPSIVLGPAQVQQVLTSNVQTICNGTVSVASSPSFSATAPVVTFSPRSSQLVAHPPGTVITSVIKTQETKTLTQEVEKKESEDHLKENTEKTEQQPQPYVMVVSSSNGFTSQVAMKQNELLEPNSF
# In short: as §1
# [6] = molecular target: T5, EHF (Homo sapiens, UniProt Q9NZC4 1-300); details: protein: recombinant; tags: N-terminal GST; dsDNA, one strand shown
# T5 sequence: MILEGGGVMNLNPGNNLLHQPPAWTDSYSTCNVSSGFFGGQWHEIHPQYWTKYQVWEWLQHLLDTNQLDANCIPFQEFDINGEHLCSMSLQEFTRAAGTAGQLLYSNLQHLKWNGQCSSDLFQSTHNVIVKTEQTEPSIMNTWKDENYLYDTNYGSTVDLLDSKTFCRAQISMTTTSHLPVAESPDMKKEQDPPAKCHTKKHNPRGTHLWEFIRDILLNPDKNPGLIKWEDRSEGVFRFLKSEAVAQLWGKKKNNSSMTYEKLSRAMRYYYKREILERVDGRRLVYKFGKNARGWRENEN
# In short: as §1
# [7] = molecular target: SPI1 (Homo sapiens, UniProt P17947 1-270); details: protein: recombinant; tags: N-terminal GST; dsDNA, one strand shown
# In short: as §1
# [8] = molecular target: SPIB (Homo sapiens, UniProt Q01892 1-262); details: protein: recombinant; tags: N-terminal GST; dsDNA, one strand shown
# Sequence of SPIB (Q01892 whole entry): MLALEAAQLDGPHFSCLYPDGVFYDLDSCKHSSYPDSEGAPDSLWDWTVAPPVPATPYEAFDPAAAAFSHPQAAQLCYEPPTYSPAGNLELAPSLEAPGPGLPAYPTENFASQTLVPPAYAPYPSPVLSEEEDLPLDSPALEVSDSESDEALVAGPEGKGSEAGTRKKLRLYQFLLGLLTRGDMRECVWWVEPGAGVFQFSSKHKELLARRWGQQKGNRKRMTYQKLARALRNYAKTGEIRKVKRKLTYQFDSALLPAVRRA
# In short: as §1
# [9] = molecular target: T6, ELK3 (Homo sapiens, UniProt P41970 1-407); details: protein: recombinant; tags: N-terminal GST; dsDNA, one strand shown
# T6 sequence: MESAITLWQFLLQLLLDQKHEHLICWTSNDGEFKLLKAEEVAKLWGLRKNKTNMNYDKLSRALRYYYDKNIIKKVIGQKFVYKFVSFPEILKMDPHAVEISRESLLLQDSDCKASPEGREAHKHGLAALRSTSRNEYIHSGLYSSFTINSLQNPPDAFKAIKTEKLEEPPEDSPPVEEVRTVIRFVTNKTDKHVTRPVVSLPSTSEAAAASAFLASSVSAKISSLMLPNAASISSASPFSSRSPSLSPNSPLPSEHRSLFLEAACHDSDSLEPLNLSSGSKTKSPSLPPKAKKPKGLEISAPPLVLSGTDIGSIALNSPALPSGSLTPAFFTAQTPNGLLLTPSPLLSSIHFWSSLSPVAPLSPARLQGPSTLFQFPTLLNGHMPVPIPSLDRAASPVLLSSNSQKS
# In short: as §1
# [10] = molecular target: T7, FEV (Homo sapiens, UniProt Q99581 1-238); details: protein: recombinant; tags: N-terminal GST; dsDNA, one strand shown
# T7 sequence: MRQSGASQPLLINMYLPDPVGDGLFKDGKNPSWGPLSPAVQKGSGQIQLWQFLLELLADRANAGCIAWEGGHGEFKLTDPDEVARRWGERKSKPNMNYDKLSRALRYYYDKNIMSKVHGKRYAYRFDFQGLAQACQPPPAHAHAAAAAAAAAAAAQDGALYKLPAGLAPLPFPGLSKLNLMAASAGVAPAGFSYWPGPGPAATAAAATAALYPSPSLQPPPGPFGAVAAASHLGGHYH
# In short: as §1
# [11] = molecular target: ETV5 (Homo sapiens, UniProt P41161 1-510); details: protein: recombinant; tags: N-terminal GST; dsDNA, one strand shown
# Sequence of ETV5 (P41161 whole entry): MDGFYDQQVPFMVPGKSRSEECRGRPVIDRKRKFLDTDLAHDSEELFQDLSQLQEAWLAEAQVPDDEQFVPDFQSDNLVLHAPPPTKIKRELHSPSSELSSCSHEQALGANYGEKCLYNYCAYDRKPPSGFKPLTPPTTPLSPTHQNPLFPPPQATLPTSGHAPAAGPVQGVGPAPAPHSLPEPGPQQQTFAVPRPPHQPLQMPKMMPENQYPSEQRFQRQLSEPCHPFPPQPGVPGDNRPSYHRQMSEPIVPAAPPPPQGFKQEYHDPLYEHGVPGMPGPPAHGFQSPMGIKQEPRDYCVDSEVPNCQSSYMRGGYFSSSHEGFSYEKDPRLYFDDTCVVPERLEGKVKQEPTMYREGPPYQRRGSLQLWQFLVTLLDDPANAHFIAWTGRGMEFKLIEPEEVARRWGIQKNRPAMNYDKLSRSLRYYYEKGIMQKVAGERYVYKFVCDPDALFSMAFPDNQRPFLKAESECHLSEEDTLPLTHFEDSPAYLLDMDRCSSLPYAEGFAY
# In short: as §1
# [12] = molecular target: HSF1 (Homo sapiens, UniProt Q00613 1-529); details: protein: recombinant; tags: N-terminal GST; chain copies: 3; dsDNA, one strand shown
# Sequence of HSF1 (Q00613 whole entry): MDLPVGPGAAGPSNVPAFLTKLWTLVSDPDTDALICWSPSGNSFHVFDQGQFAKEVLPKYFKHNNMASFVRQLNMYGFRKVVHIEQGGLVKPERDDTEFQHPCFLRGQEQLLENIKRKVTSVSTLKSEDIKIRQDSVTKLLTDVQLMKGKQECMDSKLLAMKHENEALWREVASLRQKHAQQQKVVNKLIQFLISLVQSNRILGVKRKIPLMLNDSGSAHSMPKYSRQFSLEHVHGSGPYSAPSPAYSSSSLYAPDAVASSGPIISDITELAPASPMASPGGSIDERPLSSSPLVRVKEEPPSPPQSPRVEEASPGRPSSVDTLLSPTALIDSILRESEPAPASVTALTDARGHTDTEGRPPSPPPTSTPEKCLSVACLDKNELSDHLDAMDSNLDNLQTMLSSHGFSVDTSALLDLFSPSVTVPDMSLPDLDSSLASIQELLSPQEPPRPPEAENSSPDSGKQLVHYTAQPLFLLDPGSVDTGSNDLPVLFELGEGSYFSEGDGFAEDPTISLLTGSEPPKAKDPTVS
# In short: as §1
# [13] = molecular target: T8, SPIC (Homo sapiens, UniProt Q8N5J4 1-248); details: protein: recombinant; tags: N-terminal GST; dsDNA, one strand shown
# T8 sequence: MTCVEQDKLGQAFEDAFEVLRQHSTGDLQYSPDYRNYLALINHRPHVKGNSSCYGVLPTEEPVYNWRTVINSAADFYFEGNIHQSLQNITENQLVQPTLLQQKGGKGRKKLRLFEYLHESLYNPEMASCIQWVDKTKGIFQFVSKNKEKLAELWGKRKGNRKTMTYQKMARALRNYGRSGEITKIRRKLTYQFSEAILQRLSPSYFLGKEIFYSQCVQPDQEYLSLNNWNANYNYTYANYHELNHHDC
# In short: as §1
# [14] = molecular target: ELF4 (Homo sapiens, UniProt Q99607 1-663); details: protein: recombinant; tags: N-terminal GST; dsDNA, one strand shown
# Sequence of ELF4 (Q99607 whole entry): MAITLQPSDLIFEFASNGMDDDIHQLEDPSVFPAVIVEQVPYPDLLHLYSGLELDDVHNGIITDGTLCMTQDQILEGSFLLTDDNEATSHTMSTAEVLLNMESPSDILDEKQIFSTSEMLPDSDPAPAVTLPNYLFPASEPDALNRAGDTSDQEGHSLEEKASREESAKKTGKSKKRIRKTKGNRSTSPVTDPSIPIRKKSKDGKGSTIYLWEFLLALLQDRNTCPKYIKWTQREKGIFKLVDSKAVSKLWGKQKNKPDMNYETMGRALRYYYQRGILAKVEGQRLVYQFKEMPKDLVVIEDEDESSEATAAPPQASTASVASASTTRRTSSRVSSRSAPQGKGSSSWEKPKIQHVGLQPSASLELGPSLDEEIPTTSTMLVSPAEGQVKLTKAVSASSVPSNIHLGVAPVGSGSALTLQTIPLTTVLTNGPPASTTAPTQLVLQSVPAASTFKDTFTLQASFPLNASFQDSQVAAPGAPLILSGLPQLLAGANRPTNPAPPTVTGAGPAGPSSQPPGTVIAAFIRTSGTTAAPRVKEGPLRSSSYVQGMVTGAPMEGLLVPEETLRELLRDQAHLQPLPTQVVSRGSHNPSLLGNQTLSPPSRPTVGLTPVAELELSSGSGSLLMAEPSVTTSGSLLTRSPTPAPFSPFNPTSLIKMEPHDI
# In short: as §1
# [15] = molecular target: T9, ELK4 (Homo sapiens, UniProt P28324-2 1-405); details: protein: recombinant; tags: N-terminal GST; dsDNA, one strand shown
# T9 sequence: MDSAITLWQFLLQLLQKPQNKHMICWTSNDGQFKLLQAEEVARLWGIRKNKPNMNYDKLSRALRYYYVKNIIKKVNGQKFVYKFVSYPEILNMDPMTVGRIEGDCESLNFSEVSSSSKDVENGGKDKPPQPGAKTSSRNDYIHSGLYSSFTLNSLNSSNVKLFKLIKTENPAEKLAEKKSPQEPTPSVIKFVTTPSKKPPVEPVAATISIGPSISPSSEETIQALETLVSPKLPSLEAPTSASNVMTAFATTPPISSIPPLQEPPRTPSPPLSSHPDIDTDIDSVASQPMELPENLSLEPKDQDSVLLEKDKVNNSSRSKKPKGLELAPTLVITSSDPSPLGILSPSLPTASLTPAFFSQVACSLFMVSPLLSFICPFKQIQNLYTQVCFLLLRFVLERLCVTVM
# In short: as §1
# [16] = molecular target: T10, ETV2 (Homo sapiens, UniProt O00321 1-342); details: protein: recombinant; tags: N-terminal GST; dsDNA, one strand shown
# T10 sequence: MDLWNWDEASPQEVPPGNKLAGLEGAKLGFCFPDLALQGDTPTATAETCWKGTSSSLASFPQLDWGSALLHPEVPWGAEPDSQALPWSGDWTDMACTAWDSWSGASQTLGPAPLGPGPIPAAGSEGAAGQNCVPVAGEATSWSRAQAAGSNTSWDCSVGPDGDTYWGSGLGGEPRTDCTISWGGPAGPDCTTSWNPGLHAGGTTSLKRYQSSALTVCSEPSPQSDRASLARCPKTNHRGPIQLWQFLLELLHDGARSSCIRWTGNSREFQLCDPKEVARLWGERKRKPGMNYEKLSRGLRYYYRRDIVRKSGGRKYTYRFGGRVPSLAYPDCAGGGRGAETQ
# In short: as §1
# [17] = molecular target: T11, ELF3 (Homo sapiens, UniProt P78545 1-371); details: protein: recombinant; tags: N-terminal GST; dsDNA, one strand shown
# T11 sequence: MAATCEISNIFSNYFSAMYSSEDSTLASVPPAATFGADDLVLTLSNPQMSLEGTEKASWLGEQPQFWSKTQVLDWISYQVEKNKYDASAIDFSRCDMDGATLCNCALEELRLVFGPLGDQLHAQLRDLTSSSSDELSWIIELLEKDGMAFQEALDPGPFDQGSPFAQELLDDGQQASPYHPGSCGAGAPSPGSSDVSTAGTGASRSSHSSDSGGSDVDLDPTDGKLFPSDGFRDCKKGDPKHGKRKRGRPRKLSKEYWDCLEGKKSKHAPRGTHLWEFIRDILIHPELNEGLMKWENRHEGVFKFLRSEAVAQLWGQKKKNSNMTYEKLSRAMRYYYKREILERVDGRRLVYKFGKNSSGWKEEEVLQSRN
# In short: as §1
# [18] = molecular target: ETV1 (Homo sapiens, UniProt P50549 1-477); details: protein: recombinant; tags: N-terminal GST; dsDNA, one strand shown
# Sequence of ETV1 (P50549 whole entry): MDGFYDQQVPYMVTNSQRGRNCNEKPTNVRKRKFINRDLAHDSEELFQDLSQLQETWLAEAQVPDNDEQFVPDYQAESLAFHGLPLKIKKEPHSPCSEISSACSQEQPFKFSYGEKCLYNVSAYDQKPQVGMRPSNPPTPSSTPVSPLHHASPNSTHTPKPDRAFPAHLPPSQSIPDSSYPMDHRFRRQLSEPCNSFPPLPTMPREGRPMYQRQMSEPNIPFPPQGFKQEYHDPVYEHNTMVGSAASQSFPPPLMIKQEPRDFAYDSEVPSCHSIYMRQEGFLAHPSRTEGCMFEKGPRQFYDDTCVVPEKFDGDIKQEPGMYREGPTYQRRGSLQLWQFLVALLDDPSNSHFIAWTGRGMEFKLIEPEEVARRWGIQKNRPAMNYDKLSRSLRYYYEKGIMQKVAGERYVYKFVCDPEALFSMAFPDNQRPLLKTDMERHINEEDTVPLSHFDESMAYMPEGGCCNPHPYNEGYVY
# In short: as §1
sequence,measurement,setting,value
CTGCCC,binding signal,[1],"1.31 fold enrichment (6-mer frequency, TF over GST control)"
same,binding signal,[2],"1.29 fold enrichment (6-mer frequency, TF over GST control)"
same,binding signal,[3],"1.29 fold enrichment (6-mer frequency, TF over GST control)"
same,binding signal,[4],"1.36 fold enrichment (6-mer frequency, TF over GST control)"
same,binding signal,[5],"1.32 fold enrichment (6-mer frequency, TF over GST control)"
same,binding signal,[6],"1.46 fold enrichment (6-mer frequency, TF over GST control)"
same,binding signal,[7],"1.27 fold enrichment (6-mer frequency, TF over GST control)"
same,binding signal,[8],"1.19 fold enrichment (6-mer frequency, TF over GST control)"
same,binding signal,[9],"1.1 fold enrichment (6-mer frequency, TF over GST control)"
same,binding signal,[10],"1.37 fold enrichment (6-mer frequency, TF over GST control)"
same,binding signal,[11],"1.25 fold enrichment (6-mer frequency, TF over GST control)"
same,binding signal,[12],"1.05 fold enrichment (6-mer frequency, TF over GST control)"
same,binding signal,[13],"1.42 fold enrichment (6-mer frequency, TF over GST control)"
same,binding signal,[14],"1.29 fold enrichment (6-mer frequency, TF over GST control)"
same,binding signal,[15],"1.42 fold enrichment (6-mer frequency, TF over GST control)"
same,binding signal,[16],"1.38 fold enrichment (6-mer frequency, TF over GST control)"
same,binding signal,[17],"1.09 fold enrichment (6-mer frequency, TF over GST control)"
same,binding signal,[18],"1.2 fold enrichment (6-mer frequency, TF over GST control)"
